Experiment [1] can be described thus: inhibitors of TNFa-induced NFkB p65 translocation, primary screen, imaging, HUVEC, MLSMR starter and 10KST1 sets (AID 438;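 active = inhibition above 20% together with a positive visual image hit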;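 note: compound added about 3h40 before a 20 min TNFalpha stimulation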;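 for inhibition: signal is the nuclear over cytoplasmic p65 intensity ratio per well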). The conditions noted are these: HUVEC TNFa-induced p65 nuclear translocation; cell count: measured here: nuclei count (cytotoxicity indicator), at 2.08 µM; inhibition: at 2 µM, stronger effect = higher value, 0% TNFa-plus-vehicle, 100% no-TNFa wells.

A short description of experiment [2]: inhibitors of mutant huntingtin aggregation, primary screen, imaging, exon1htt(103Q)mCFP cells, high-content imaging (AID 483;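 active = visual image review flags a hit and inhibition of aggregation exceeds 20%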;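 note: compound exposure lasted 3 days before fixation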;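 for nuclei count: percent of the per-plate median nuclei count of sample wells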). The conditions noted are these: exon1htt(103Q)mCFP cell line, aggregate imaging, at 2 µM; inhibition of aggregation: stronger effect = higher value; nuclei count: measured here: cell count, toxicity.
Experiment [3] is described as follows: inhibitors of E-selectin induction by TNFa, primary screen, imaging, HUVEC, immunofluorescence, MLSMR starter and 10KST1 sets (AID 487;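 active = visually confirmed hit in the image check and inhibition above 20%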;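 for inhibition: signal is fraction of cell area covered by stained E-selectin grains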;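 for nuclei count: 100% = median nuclei count of all wells on the same plate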). The following applies: HUVEC TNFalpha-induced E-selectin immunofluorescence imaging, at 2 µM; inhibition: stronger effect = higher value; nuclei count: measured here: cell number, toxicity.
Experiment [4] concerns the target Voltage-gated potassium channel subunit beta-2 (Rattus norvegicus) (UniProt P62483). Description: KvBeta enzyme negative modulators, primary screen, biochemical, NADPH fluorescence (AID 622;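 active = fluorescence slope higher than the sample average by over 3 SD, cut at about -0.22 in these data, passing the limit was not always enough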;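 note: slope of raw intensity against log time taken from 70 to 1610 s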). The following applies: recombinant KvBeta, 4-cyanobenzaldehyde reduction, at 10 µM, stronger effect = higher value.
Experiment [5] shares this target. Description: KvBeta positive modulators, primary screen, biochemical, NADPH fluorescence (AID 623;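 active = NADPH fluorescence slope more negative than the mean of all samples by about 3 SD, 99.7% confidence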;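 note: fluorescence intensity change per second fitted from 20 to 320 s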). The conditions noted are these: Recombinant KvBeta, NADPH fluorescence decrease slope, 10 min; at 10 µM; stronger effect = lower value.
Experiment [6] has as its target Alpha-2C adrenergic receptor (Homo sapiens) (UniProt P18825). Description: modulators of alpha2C/GIRK thallium flux, primary screen, cell-based, HEK293 alpha2C/GIRK1/2 (AID 624).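 Note: slope of fluorescence ratio to pre-addition baseline per second over 15 to 24 s.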 The conditions noted are these: thallium flux BTC fluorescence, at 10 µM, actives lie on both sides.
Experiment [7] in a line: inhibitors of Sendai virus-induced IRF3 signaling, primary screen, TLR/RLR signaling modifier project, cell-based, Sendai virus stimulus, luciferase, 10K MLSCN set (AID 602276;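 active = inhibition at or above 50% at 10 µM; inactive = inhibition below 50%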;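 note: firefly luciferase from ISG56 promoter only with Renilla not read in this screen; 0% = Sendai virus plus DMSO and 100% = medium plus DMSO without virus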). The following applies: HEK293 RL24 IRF3 luciferase reporter, at 10 µM, stronger effect = higher value.
Experiment [8] is described as follows: inhibitors of poly I:C-induced TLR3 signaling, primary screen, cell-based, poly I:C stimulus, luciferase, 10K MLSCN set (AID 602277;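 active = inhibition of the reporter signal at or above 50%; inactive = inhibition below 50%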). The conditions noted are these: HEK293-TLR3 RL24 IRF3 luciferase reporter, at 10 µM, stronger effect = higher value. Background: In a reporter assay the amount or activity of a reporter protein is the signal.

Consider eight compounds from PubChem BioAssay.

Calls of active or inactive are those of the source.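 Rule for the calls, unless noted: active = fluorescence slope after compound addition differing from the mean of all screened samples at 99.7% confidence, in either direction; inactive = the rest.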

Sequence of Alpha-2C adrenergic receptor (Homo sapiens) (P18825 whole entry, looked up): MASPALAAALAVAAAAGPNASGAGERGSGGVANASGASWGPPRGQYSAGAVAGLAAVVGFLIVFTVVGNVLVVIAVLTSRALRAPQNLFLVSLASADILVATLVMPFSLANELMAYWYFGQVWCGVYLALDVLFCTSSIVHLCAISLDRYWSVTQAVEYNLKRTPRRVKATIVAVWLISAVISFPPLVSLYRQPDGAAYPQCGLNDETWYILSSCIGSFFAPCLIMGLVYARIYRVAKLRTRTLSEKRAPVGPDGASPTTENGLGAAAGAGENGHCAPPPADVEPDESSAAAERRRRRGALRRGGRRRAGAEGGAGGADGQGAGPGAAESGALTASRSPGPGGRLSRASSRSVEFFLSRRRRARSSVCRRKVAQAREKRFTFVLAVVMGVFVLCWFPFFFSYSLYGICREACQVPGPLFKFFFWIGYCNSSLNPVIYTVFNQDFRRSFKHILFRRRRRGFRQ
Sequence of Voltage-gated potassium channel subunit beta-2 (Rattus norvegicus) (P62483 whole entry, looked up): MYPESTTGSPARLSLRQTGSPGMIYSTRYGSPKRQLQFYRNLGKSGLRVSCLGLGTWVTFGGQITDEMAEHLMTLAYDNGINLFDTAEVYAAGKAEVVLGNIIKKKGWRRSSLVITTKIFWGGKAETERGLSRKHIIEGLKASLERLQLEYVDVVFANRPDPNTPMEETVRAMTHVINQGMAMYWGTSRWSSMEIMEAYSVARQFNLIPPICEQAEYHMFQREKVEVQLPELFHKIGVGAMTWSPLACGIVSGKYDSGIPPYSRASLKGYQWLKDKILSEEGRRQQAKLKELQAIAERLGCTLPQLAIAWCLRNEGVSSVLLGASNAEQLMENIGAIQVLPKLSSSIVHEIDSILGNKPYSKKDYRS

`O=C(Nc1cccc2ccccc12)N1CCOCC1`: the cell count in experiment [1] stood at 654. Also, the inhibition is -3.4% (inactive) in experiment [1], -33.2% (inactive) in experiment [3], 18.7% (inactive) in experiment [7] and 23.7% (inactive) in experiment [8]. In experiment [2], the inhibition of aggregation is -12% (inactive). Moreover, the nuclei count in experiment [2] came out at 116%; in experiment [3], 106%. Further, in experiment [4], the fluorescence slope was -0.341 (inactive). The NADPH fluorescence slope in experiment [5] is -6.3e-05 (inactive). Besides, in experiment [6], the slope was 0.00634 (inactive).

`COc1ccc(CNc2ccc(C(=O)O)cc2)cc1`: the cell count in experiment [1] is 511. The inhibition in experiment [1] is -28.3% (inactive); in experiment [3], -61% (inactive); in experiment [7] it was -4.3% (inactive); in experiment [8], -15.8% (inactive). For the same compound, the inhibition of aggregation in experiment [2] is -17.2% (inactive). Besides, the results for the nuclei count in experiment [2] and in experiment [3] were 116% and 107%, respectively. In experiment [4], the fluorescence slope is -0.513 (inactive). For the same compound, the NADPH fluorescence slope in experiment [5] is -3.9e-05 (inactive). In experiment [6], the slope was 0.00575 (inactive).

In the case of `CC(C)Cn1c(CN2CCCCC2C)nc2c1c(=O)n(C)c(=O)n2C` (stereo not drawn), in experiment [1], the cell count was 693. Moreover, the inhibition in experiment [1] was -10% (inactive); in experiment [3], -25% (inactive); in experiment [7] it was 2.69% (inactive); in experiment [8], 21.9% (inactive). In experiment [2], the inhibition of aggregation is 12.5% (inactive). In addition, the values for the nuclei count in experiment [2] and in experiment [3] were 93% and 116%, respectively. Also, the fluorescence slope in experiment [4] was -0.537 (inactive). Also, the NADPH fluorescence slope in experiment [5] is -1.5e-05 (inactive). Also, the slope in experiment [6] was 0.00589 (inactive).

Take `CCN(CC)S(=O)(=O)c1ccc(F)cc1`: the cell count in experiment [1] is 630. The inhibition in experiment [1] was 2.4% (inactive); in experiment [3] it was -75.6% (inactive); in experiment [7] it was 13.9% (inactive); in experiment [8] it was 19.3% (inactive). Moreover, the inhibition of aggregation in experiment [2] was -0.6% (inactive). The nuclei count in experiment [2] is 100%; in experiment [3], 114%. The fluorescence slope in experiment [4] is -0.506 (inactive). For the same compound, the NADPH fluorescence slope in experiment [5] is -0.000197 (inactive). Besides, in experiment [6], the slope is 0.00613 (inactive).

With `O=C(NCC(=O)N1CCC(N2CCCCC2)CC1)C1CCCCC1`, the cell count in experiment [1] is 505. Besides, the inhibition in experiment [1] is -12% (inactive); in experiment [3], 10.2% (inactive); in experiment [7], -3.39% (inactive); in experiment [8] it was 1.58% (inactive). For the same compound, the inhibition of aggregation in experiment [2] is 19.9% (inactive). Moreover, the nuclei count in experiment [2] came to 91.8%; in experiment [3] it was 91%. In experiment [4], the fluorescence slope was -0.481 (inactive). For the same compound, the NADPH fluorescence slope in experiment [5] was -0.000128 (inactive). In experiment [6], the slope is 0.00598 (inactive).

Turning to `Cn1cc(C(=O)c2ccc(F)cc2)cc1-c1nc2ccccc2n1C`, the cell count in experiment [1] came out at 357. In addition, the inhibition in experiment [1] was -6.3% (inactive); in experiment [3] it was 5.7% (inactive); in experiment [7], 3.11% (inactive); in experiment [8], -17.9% (inactive). The inhibition of aggregation in experiment [2] was 23.1% (inactive). The values for the nuclei count in experiment [2] and in experiment [3] were 86.8% and 83%, respectively. In experiment [4], the fluorescence slope was -0.59 (inactive). Moreover, in experiment [5], the NADPH fluorescence slope was -4.1e-05 (inactive). In addition, the slope in experiment [6] was 0.0041 (inactive).

On to `Cc1ccc(CSc2nc3c(c(=O)[nH]2)CCC3)cc1`, for which the cell count in experiment [1] worked out at 423. The inhibition was 11.5% (inactive) in experiment [1], 4.9% (inactive) in experiment [3], -0.266% (inactive) in experiment [7] and 8.89% (inactive) in experiment [8]. For the same compound, in experiment [2], the inhibition of aggregation is -3.3% (inactive). Also, the nuclei count in experiment [2] and in experiment [3] was 103% throughout. In addition, the fluorescence slope in experiment [4] was -0.363 (inactive). In addition, in experiment [5], the NADPH fluorescence slope was -2.9e-05 (inactive). The slope in experiment [6] was 0.00659 (inactive).

On to `CCOc1ccc(NC(=O)CSc2nnc(Cc3cccn3C)n2-c2ccc(OC)cc2)cc1`, for which, in experiment [1], the cell count stood at 366. Further, the inhibition in experiment [1] is -0.3% (inactive); in experiment [3], -103% (inactive); in experiment [7], -4.09% (inactive); in experiment [8], -3.93% (inactive). In addition, the inhibition of aggregation in experiment [2] was 0.9% (inactive). For the same compound, the nuclei count in experiment [2] worked out at 98%; in experiment [3] it was 117%. Further, the fluorescence slope in experiment [4] is -0.489 (inactive). Moreover, the NADPH fluorescence slope in experiment [5] was 1.6e-05 (inactive). Further, the slope in experiment [6] was 0.0062 (inactive).

A word on the inhibition: it is the drop in the measured response relative to a control, in per cent.
